From PubChem BioAssay
Several values for one entry are separate records, joined by “and”; a condition that tells them apart may be missing. Identical values can stand only once.

What was measured:
[1] = tested on: Botulinum neurotoxin type F light chain protease (Clostridium botulinum); test: Clostridium botulinum type F light chain protease inhibitors, microsphere substrate cleavage, validation (AID 588459); details: multiplex microsphere protease substrate cleavage assay, flow cytometry; at 10 µM; active compounds read high
[2] = molecular target: Botulinum neurotoxin type A (Clostridium botulinum) (UniProt P0DPI0); test: BoNT/A light chain protease inhibitors, biochemical, multiplex microsphere flow cytometry, validation set (AID 588460); details: at 10 µM, active compounds read high
[3] = molecular target: Lethal factor (Bacillus anthracis) (UniProt P15917); test: Bacillus anthracis lethal factor inhibition, microsphere flow cytometry protease assay, validation at 10 µM (AID 588461); details: multiplex microsphere protease cleavage assay, active compounds read high

Measured: inhibition

C=CCC1(O)C(=O)N2C(=C1C(=O)N1CCOCC1)c1ccccc1CC2(C)C (configuration not stated)
inactive: [1] -1.7% | [2] -0.2% | [3] 5.7%

Cc1ccc(CSCC(=O)N2CCCC2)cc1
inactive: [1] 2.8% | [2] -0.3% | [3] 0%

CC(=O)Oc1ccc2occ(/C=N/c3cc(=O)[nH]c(=S)[nH]3)c(=O)c2c1
inactive: [1] 2% | [2] 0.7% | [3] -4.2%

CCN(CCCc1ccccc1)CCCc1ccccc1
inactive: [1] 1% | [2] -0.4% | [3] -2.4%

COC(=O)[C@@H](N)CS
inactive: [1] 2.1% | [2] -1.9% | [3] -1.2%

COc1ccccc1-c1ccc(/C=C2/C=C(CC(C)C)OC2=O)o1
inactive: [1] 4.8% | [2] 1.7% | [3] 7.1%

O=C(O)CCSCCC(=O)O
inactive: [1] 1.3% | [2] -1.1% | [3] -7.4%

O=C(COc1ccc2ccc(=O)oc2c1)c1ccccc1
inactive: [1] -5.2% | [2] -1.1% | [3] 1%

COCCNC(=O)CSc1ccc(Cl)cc1
inactive: [1] 1.8% | [2] 0.7% | [3] 1.4%

COc1ccc(CC(=O)N2CC3(C)CC2CC(C)(C)C3)cc1OC (configuration not stated)
inactive: [1] -2.6% | [2] -1.4% | [3] -0.4%

O=C(O)CCCc1ccccc1
inactive: [1] -3.3% | [2] -2.3% | [3] -6.6%

Oc1ccccc1OCCOc1ccccc1OCCOc1ccccc1O
inactive: [1] 6.5% | [2] 0.7% | [3] -0.4%

O=C1C=CC(=O)C(C2=C3C(=O)N(CCc4ccccc4)CC(=O)N3CCC2)=C1
inactive: [1] 1.8% | [2] -0.3% | [3] -4.9%

Clc1ccc(Cn2c(CN3CCCC3)nc3ccccc32)cc1
inactive: [1] -2.6% | [2] -1% | [3] -0.3%

CCc1nc2ccccc2n1Cc1ccc(OC)c(OC)c1
inactive: [1] -1.2% | [2] 0.6% | [3] 0.6%

C[C@]12CC[C@@H]3c4ccc(O)cc4CC[C@H]3[C@@H]1CCC2=O
inactive: [1] 1.3% | [2] -2.2% | [3] -3.8%

Cn1c([N+](=O)[O-])cnc1COC(N)=O
inactive: [1] 1.4% | [2] -0.6% | [3] -1.2%

CC(=O)c1cccc(NC(=O)N[C@@H](CC(C)C)C(=O)O)c1
inactive: [1] -0.3% | [2] -1.7% | [3] -2.8%

CCCCC/C=C\C[C@H](O)/C=C/c1cccc(C[C@H](O)CCCCO)n1
inactive: [1] 2.3% | [2] 1.9% | [3] -6.2%

CN1CCC(=C2c3ccccc3C=Cc3ccccc32)CC1
inactive: [1] -1.3% | [2] -1.2% | [3] -8.4%

O=C(CNC(=O)OCc1ccccc1)Oc1cc2oc(=O)cc(-c3ccccc3)c2cc1Cl
inactive: [1] 2.7% | [2] 0.9% | [3] 11.5%

O=C(Nc1ccc(Cl)cn1)Nc1ccccc1Cl
inactive: [1] 2.9% | [2] 0.2% | [3] -4.9%

CCC(=O)c1ccc(OCc2ccc(C(=O)OC)cc2)cc1
inactive: [1] -1.6% | [2] 0.7% | [3] -3.4%

O=C1CC(c2ccc(O)cc2)Oc2cc(O)cc(O)c21 (configuration not stated)
inactive: [1] -2.6% | [2] -1.8% | [3] -0.4%

Cc1ccc(OCCCCn2ccnc2C)c(C)c1
inactive: [1] -5.4% | [2] -1.6% | [3] -1.6%

COc1cccc(OC)c1C(=O)Nc1nc2ccc([N+](=O)[O-])cc2s1
inactive: [1] 7.7% | [2] 3.3% | [3] 7.5%

COc1cc(Cc2cnc(N)nc2N)cc(OC)c1OC
inactive: [1] 4.4% and 6.3% | [2] 0% and -0.2% | [3] -0.1% and 0.6%

O=C(OCCN1CCOCC1)c1cccs1
inactive: [1] -2.8% | [2] -0.9% | [3] -1.2%

COc1cc2[nH]c3c(=O)n(CCN4CCOCC4)cnc3c2cc1OC
inactive: [1] 0.3% | [2] 0.1% | [3] 1%

CC(=O)OCC#CCSc1nc2ccccc2n1C
inactive: [1] 0.7% | [2] -0.6% | [3] -1.5%

O=C(CN1C(=O)c2ccccc2S1(=O)=O)Nc1ccccc1
inactive: [1] 2.3% | [2] 0.2% | [3] -4.6%

O=C(CC(NC(=O)OCc1ccccc1)C(=O)O)OCc1ccccc1 (configuration not stated)
inactive: [1] -3.2% | [2] -2.1% | [3] 2.5%

Cc1ccc2c(c1)C(CCN)C(=O)N2Cc1ccccc1 (configuration not stated)
inactive: [1] -1% | [2] 0.7% | [3] 6.7%

CC1(C)Cc2ccccc2-c2nc(-c3ccccc3)oc(=O)c21
inactive: [1] -1.9% | [2] 0% | [3] -0.2%

C[N+](C)(C)CCCCCCCCCC[N+](C)(C)C
inactive: [1] -0.3% | [2] -0.8% | [3] -5.3%

O=C1OC(c2ccc(O)cc2)(c2ccc(O)cc2)c2ccccc21
inactive: [1] -0.3% | [2] -0.8% | [3] -3.6%

OC(CCCN1CCC(O)(c2ccc(Cl)cc2)CC1)c1ccc(F)cc1 (configuration not stated)
inactive: [1] -1.7% | [2] 1.7% | [3] -4.8%

COc1ccc2nc(Nc3nc(CSc4ccc(C)cc4)cc(=O)[nH]3)nc(C)c2c1
inactive: [1] 0.6% | [2] -0.3% | [3] 2%

CCc1cc(/C(Cc2ccccn2)=N\O)c(O)cc1O
inactive: [1] -2.8% | [2] -2.8% | [3] -5.1%

CC(=O)[C@@]1(O)CC[C@H]2[C@@H]3CCC4=CC(=O)CC[C@]4(C)[C@H]3CC[C@@]21C
inactive: [1] 11.2% | [2] 0.4% | [3] -5.7%

COc1ccc(C(=O)Nc2ncc3c(n2)CC(C)CC3=O)cc1 (configuration not stated)
inactive: [1] -1.5% | [2] -0.9% | [3] -4.5%

CC(C)CC(=O)N(Cc1ccc(F)cc1)C1CCS(=O)(=O)C1 (configuration not stated)
inactive: [1] 8.9% | [2] 3.7% | [3] -4%

O=C(/C=C/c1ccco1)N1CCN(c2ccccc2)CC1
inactive: [1] -0.6% | [2] -1.8% | [3] -0.6%

CC(=O)O[C@H]1C[C@@]2(C)[C@@H](C[C@@H](O)[C@H]3[C@@]4(C)CC[C@@H](O)[C@@H](C)C4CC[C@@]32C)/C1=C(\CCC=C(C)C)C(=O)O (some centres not stated)
inactive: [1] -2.5% | [2] -0.2% | [3] 1.4%

CCN(CC)C(=S)SSC(=S)N(CC)CC
inactive: [1] -3.2% | [2] -3.2% | [3] -10.6%

c1ccc2c(CC3=NCCN3)cccc2c1
inactive: [1] -3.3% | [2] -2.2% | [3] -9.2%

Clc1cc(-c2ccc(/C=N/n3cnnc3)o2)ccc1Br
inactive: [1] -3.6% | [2] -0.3% | [3] 0.9%

OCCN(CCO)c1ccc2ccccc2c1
inactive: [1] -1.3% | [2] -1.2% | [3] -6.6%

COC(=O)c1cc(=O)c2ccc(OC)cc2o1
inactive: [1] -4.1% | [2] -0.9% | [3] 2.2%

O=c1nc2cccc3c2=c(/c1=C(\O)c1ccccc1)c1ccccc1c3=O
inactive: [1] 3.2% | [2] 0.6% | [3] -0.8%

N=C(N)c1ccc(OCCCCCOc2ccc(C(=N)N)cc2)cc1
inactive: [1] 0.7% | [2] -1.6% | [3] -2.7%

Nc1nc2c(ncn2COC(CO)CO)c(=O)[nH]1
inactive: [1] -0.4% | [2] -1.1% | [3] -4.8%

CCCCCC(=O)O[C@]1(C(C)=O)CC[C@H]2[C@@H]3CCC4=CC(=O)CC[C@]4(C)[C@H]3CC[C@@]21C
inactive: [1] 1.9% | [2] 1.3% | [3] -1.6%

CCOC(=O)C1CCCN(Cc2nc(Cc3cccc(F)c3)no2)C1 (configuration not stated)
inactive: [1] 0.1% | [2] -0.4% | [3] 0.6%

CCOc1ccc2ccccc2c1C(=O)N[C@@H]1C(=O)N2[C@@H]1SC(C)(C)[C@@H]2C(=O)O
inactive: [1] 5.4% | [2] 1.2% | [3] 0.3%

Cc1c(O)c(=O)ccn1C
inactive: [1] 3.3% | [2] -1% | [3] 0.9%

COc1ccc(CNC(=O)c2c(O)c3cccc4c3n(c2=O)CCC4)cc1
inactive: [1] 4.9% | [2] -0.1% | [3] -5.7%

COc1cc2c3c(c1)C1(C(=O)N3C(C)(C)C=C2C)C(C#N)=C(N)Oc2cc(C)oc(=O)c21 (configuration not stated)
inactive: [1] 0.4% | [2] 2.4% | [3] -3.3%

Cc1ccc(C2CC(c3cccs3)=NN2C(=O)c2ccco2)o1 (configuration not stated)
inactive: [1] -0.5% | [2] -0.5% | [3] 1.3%

COc1ccc(C(=O)NCC2OCCc3ccccc32)cc1 (configuration not stated)
inactive: [1] -0.4% | [2] -0.3% | [3] -8.6%

COc1ccc(S(=O)(=O)N2CCN(C(=O)COc3ccc4c(C)cc(=O)oc4c3)CC2)cc1
inactive: [1] 2.4% | [2] 0.1% | [3] -0.8%

COc1ccc(CCN2CNc3c(c(=O)n(C)c(=O)n3C)C2)cc1OC
inactive: [1] 22.1% | [2] 8% | [3] 4.8%

OC[C@H]1O[C@@H](n2cnc3c(NC4CCCC4)ncnc32)[C@H](O)[C@@H]1O
inactive: [1] -1.4% | [2] 0.2% | [3] -6.9%

CCc1ccc(/C=C2\SC(=S)N(CCC(=O)N3CCN(C)CC3)C2=O)cc1
inactive: [1] 4.9% | [2] 2.1% | [3] 4.9%
